Data taken from PubChem BioAssay.

Assay: growth inhibition of CRL1545 osteosarcoma cells, cell-based, cisplatin and BGB IC20 combos (AID 1671464);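 further: cells exposed to compound for 96 hours before readout; 0% = vehicle DMSO and 100% = high DMSO killing control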
Details: single agent, at 5 µM, stronger effect = higher value

Point of comparison: CC(Oc1cc(-c2cnn(C3CCNCC3)c2)cnc1N)c1c(Cl)ccc(F)c1Cl (stereo not drawn), inhibition 64%. Against it:
- O=C(O)c1cc2cccc([N+](=O)[O-])c2[nH]1 — lower, -25.9%
- O=c1[nH]c(=O)n(C2CC(O)C(CO)O2)cc1I (stereo not drawn) — lower, 6.02%
